{"source": "the supplement of paper PMC7366291", "settings_in_all_cases": "25 µM; exposure: 24-48 hpf", "key": {"[1]": {"system": "Danio rerio Tg(wt1b:EGFP) embryo, pronephros", "test": "glomerular separation, fold change vs DMSO control; higher = glomeruli further apart (abnormal)", "summary_of_the_method": "(§1)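 Distances and angles describing the pronephros were computed by a Fiji macro from 16 reference points set manually on maximum projections of dorsal images. These images came from dechorionated Tg(wt1b:EGFP) zebrafish embryos held in agarose-filled 96-well plates after exposure to 25 μM compound in 0.5% DMSO, in HEPES-buffered E3 with 0.003% PTU, from 24 to 48 hpf at 28.5°C. Any value more than 2 SD from the feature mean was excluded. Features are stated as fold change relative to the mean of same-day DMSO-treated embryos.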"}, "[2]": {"system": "Danio rerio Tg(wt1b:EGFP) embryo, pronephros", "test": "glomerular width (mean of left and right), fold change vs DMSO control; higher = wider glomerulus", "summary_of_the_method": "as §1"}, "[3]": {"system": "Danio rerio Tg(wt1b:EGFP) embryo, pronephros", "test": "fraction of imaged embryos annotated as normal kidney; higher = less nephrotoxic; extreme values may be limits of the assay", "summary_of_the_method": "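Zebrafish embryos carrying Tg(wt1b:EGFP) were dechorionated and exposed to 25 μM compound (0.5% DMSO) between 24 and 48 hpf at 28.5°C. Their pronephroi were imaged by widefield fluorescence, and each embryo was classed by hand from maximum projections. The measure is the fraction of embryos per treatment falling in the normal-kidney category.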"}, "[4]": {"system": "Danio rerio Tg(wt1b:EGFP) embryo, pronephros", "test": "pronephric angle neck segment to proximal convoluted tubule (mean of left and right), fold change vs DMSO control; higher = larger pronephric angle", "summary_of_the_method": "as §1"}}, "note": "± gives the standard deviation or the standard deviation of the averaged measurements."}
{"smiles": "O=C(O)CCC(=O)Nc1ccc(S(=O)(=O)Nc2nccs2)cc1", "note": "[Succinylsulfathiazole]", "values": [{"measurement": "glomerular separation", "setting": "[1]", "value": "0.974 ± 0.39"}, {"measurement": "glomerular width", "setting": "[2]", "value": "1.03 ± 0.012"}, {"measurement": "fraction of imaged embryos annotated as normal kidney", "setting": "[3]", "value": 0.667}, {"measurement": "pronephric angle neck segment", "setting": "[4]", "value": "0.997 ± 0.029"}]}
{"smiles": "CN1CCN(CCCN2c3ccccc3Sc3ccc(Cl)cc32)CC1", "note": "[Prochlorperazine dimaleate]", "values": [{"measurement": "glomerular separation", "setting": "[1]", "value": "1.05 ± 0.37"}, {"measurement": "glomerular width", "setting": "[2]", "value": "1.01 ± 0.033"}, {"measurement": "fraction of imaged embryos annotated as normal kidney", "setting": "[3]", "value": 0.833}, {"measurement": "pronephric angle neck segment", "setting": "[4]", "value": "1.02 ± 0.027"}]}
{"smiles": "COCC(=O)Nc1c(I)c(C(=O)NCC(O)CO)c(I)c(C(=O)N(C)CC(O)CO)c1I", "note": "(configuration not stated) [Iopromide]", "values": [{"measurement": "glomerular separation", "setting": "[1]", "value": "0.857 ± 0.4"}, {"measurement": "glomerular width", "setting": "[2]", "value": "1.02 ± 0.041"}, {"measurement": "fraction of imaged embryos annotated as normal kidney", "setting": "[3]", "value": 0.917}, {"measurement": "pronephric angle neck segment", "setting": "[4]", "value": "0.97 ± 0.023"}]}
